Most compounds without a hit are left out; they make up all but 11% or so of the library.
HPGD block: qHTS Assay for Inhibitors of HPGD (15-Hydroxyprostaglandin Dehydrogenase). 15-hydroxyprostaglandin dehydrogenase [NAD(+)] (Homo sapiens), P15428. purified HPGD, NADH fluorescence kinetic, PGE2 substrate. Potency, µM, without a hit: at the highest dose activity change, negative = inhibition, most hits filed as inhibitors. 150,000 tested, 4.3% active. AID 894, 2007; further: potency means the concentration at half of the fitted maximal effect
Target sequence (P15428 whole entry, looked up): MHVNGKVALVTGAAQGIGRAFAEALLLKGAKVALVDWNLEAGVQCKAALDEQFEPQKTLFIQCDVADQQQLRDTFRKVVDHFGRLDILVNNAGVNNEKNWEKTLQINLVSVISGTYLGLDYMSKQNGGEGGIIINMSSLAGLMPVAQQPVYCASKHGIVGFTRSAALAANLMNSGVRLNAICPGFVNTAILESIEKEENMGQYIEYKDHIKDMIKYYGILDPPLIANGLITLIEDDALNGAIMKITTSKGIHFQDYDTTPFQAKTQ
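20 nM HPGD preincubated 15 min at room temperature with compound in 50 mM Tris-HCl pH 8, 0.01% Tween 20. Started with 1 mM NAD+ and 30 uM prostaglandin E2; NADH fluorescence (360/450 nm) read 5 times over 30-s intervals, last minus first.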
PNC assembly inh: High Content Assay for Compounds that inhibit the Assembly of the Perinucleolar Compartment; PC3M PTB-GFP, PNC prevalence imaging, 16 h; active compounds read low; 140,000 tested, 3.1% active; activity change (PNC), negative = inhibition, % at 10 µM;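 active means readout at or below -70, meaning at least 70% loss of cells showing the perinucleolar compartment, a nuclear body marking cancer cells; inconclusive means readout between -30 and a set limit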;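 further: plate controls were DMSO wells for no effect and camptothecin positive control wells for full effect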
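Compounds are pinned in duplicate onto adhered PC3M cells stably expressing GFP-tagged PTB and incubated 16 h at 37 C. Cells are then fixed, nuclei stained with Hoechst, and PNC-positive cells counted.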
KDM4E inh: qHTS Assay for Inhibitors of Human Jumonji Domain Containing 2E (JMJD2E). Lysine-specific demethylase 4E (Homo sapiens), B2RXH2. JMJD2E catalytic domain, FDH-coupled NADH fluorescence (FDH is formaldehyde dehydrogenase). Potency, µM (titrated, usually from 57.1 µM), without a hit: at the top dose activity change, negative = inhibition, most hits filed as inhibitors. 230,000 tested, 1.6% active;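 further: potency means the concentration at half of the fitted maximal effect; 0% = wells with enzyme and -100% = buffer wells without enzyme; nearly all actives have a fitted effect of over 50% in size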
Target sequence (B2RXH2 1-337 limits assumed): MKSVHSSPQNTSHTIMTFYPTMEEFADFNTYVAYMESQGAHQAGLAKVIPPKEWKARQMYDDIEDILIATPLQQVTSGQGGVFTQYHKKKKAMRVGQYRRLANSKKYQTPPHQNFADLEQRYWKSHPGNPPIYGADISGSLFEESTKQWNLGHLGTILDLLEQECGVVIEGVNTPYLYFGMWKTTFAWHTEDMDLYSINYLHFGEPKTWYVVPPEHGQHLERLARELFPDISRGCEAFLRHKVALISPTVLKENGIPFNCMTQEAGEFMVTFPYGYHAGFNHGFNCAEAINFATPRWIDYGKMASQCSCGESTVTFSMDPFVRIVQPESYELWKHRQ
ALDH1A1 inh: qHTS Assay for Inhibitors of Aldehyde Dehydrogenase 1 (ALDH1A1). Purified ALDH1A1, NADH fluorescence, propionaldehyde substrate. Potency, µM (highest dose often 75.3 µM), for the others: top-dose activity, negative = inhibition, actives largely listed as inhibitors. 220,000 tested, 7.3% active;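 further: potency means the concentration at half of the fitted maximal effect; plate controls were no enzyme wells and a reference inhibitor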
Numbers without * were called inactive; u = inconclusive; x = no result given; ! = not confirmed by another sample; [ ] = remark or other dose. Unless noted, the call rests on the fitted dose curve; in most records, active means well fitted inhibition curve with a large enough effect (not every such curve was filed as active); inconclusive means small, poorly fitted or top-dose-only effect, or another doubt; inactive means no such curve, though single readings can be large or run the other way. Unless noted, on the % scale 0 is the no-effect control and ±100 the full control effect.

SMILES	HPGD block	PNC assembly inh	KDM4E inh	ALDH1A1 inh
Cc1cccc(-n2nnnc2SCC(=O)NCCN2C(=O)CSC2=O)c1	-4%	27	-5%	20µM*
CC1=C(C(=O)Nc2cccc(C)c2C)C(c2cccs2)NC(=S)N1 (centres undefined)	-13%	u	-1%	0%
COc1ccc(N/N=C(C)/C(=N/O)C(=O)Nc2ccccc2)cc1	x	x	0%	14µM*
CC(C)CO/N=C1/C[C@@H](O)[C@@H](O)[C@@H]2[C@@H]3C(=O)N(c4cccc(Oc5ccccc5)c4)C(=O)[C@H]3CC[C@H]12	x	x	x	-5%[13.5 µM]
COc1ccc(-n2c(=O)c(-c3cccs3)nc3cnc(Nc4cccc(OC)c4)nc32)cc1	-6%	x	x	-13%
Cc1ccc(N(Cc2ccc([N+](=O)[O-])cc2)C(=O)c2ccco2)cc1C	-2%	9	1%	u
CCCCCc1c(C)nc(N2CCc3ccccc3C2)[nH]c1=O	-20%	-117*	3%	10%
C=C[C@@](C)(O)CC[C@@H]1[C@@]2(C)CCCC(C)(C)[C@@H]2CC[C@@]1(C)O	-9%	x	-9%	40µM*!
O=C(/C=C\c1ccc(O)c(O)c1)O[C@@H]1C[C@](O)(C(=O)O)C[C@@H](O)[C@@H]1O	-1%	x	4.5µM*	-1%[20.9 µM]
O=C1NCCCC2c3cc(O)c4ccccc4c3OC12N1CCCCC1 (centres undefined)	-11%	u	u	u
CCOC(=O)c1c(-c2ccccc2)nc2ccc(Cl)cn12	-1%	-20	6%	-3%
CC(C)(C)NCC(O)COc1cccc2c1C[C@H](O)[C@H](O)C2 (some centres undefined)	-3%	-115*	5%	-2%
CCCCC1=CC2=CC(=O)C(C)(OC(=O)CC)C(=O)C2=CN1C1CCCC1 (centres undefined)	1%	x	u	7%[13.5 µM]
O=C(CSc1nnc(-c2ccco2)n1Cc1ccccc1)c1ccccc1	28µM*	-22	-5%	u
O=C(NC1CC1)C1=C[C@@H](c2c[nH]c3ccccc23)C[C@@H](OCc2ccc(CO)cc2)O1	x	x	25µM*	x
O=C(COC(=O)c1cccs1)Nc1ccc(S(=O)(=O)N2CCOCC2)cc1	-2%	u	-1%	-2%
O=c1[nH]c(/C=C/c2cccc3ccccc23)nc2ccccc12	x	x	u	-7%
CCOC(=O)C1(C(=O)O)NC(=O)CC1c1ccccc1 (centres undefined)	-8%	-95*	2%	-8%
Cc1c(Cl)cccc1NC(=S)NN1CCOCC1	-1%	26	2%	-2%
CCOc1ccc2nc(SCC(=O)c3ccccc3)sc2c1	-7%	u	2%	5%
N=C1/C(=C\c2coc3ccccc3c2=O)C(=O)N=C2SC(c3ccncc3)=NN12	x	x	281%	x
O=C(O)c1ccccc1-c1nc2ccccc2n1-c1ccccc1	3%	-109*	9%	0%
COc1ccc(Cl)cc1C(=O)NC(=S)Nc1cc(-c2nc3ccccc3[nH]2)ccc1C	-17%	9	u	4µM*
O=C(NCCc1ccccc1)c1ccc(Cl)nc1	-14%	-100*	10%	11%
O=C(CSCc1ccc(Br)cc1)N1CCCC1	x	x	0%	-9%
SMILES	HPGD block	PNC assembly inh	KDM4E inh	ALDH1A1 inh
OC(CNC1Cc2ccccc2C1)COc1ccc(Cl)cc1 (centres undefined)	x	x	5%	x
COc1ccc(-c2nnc(SCC(=O)Nc3sc4c(c3C#N)CCCC4)n2-c2ccccc2)cc1	-11%	-86*	6%	u
C/C(CCN1CCc2nc(-c3ccccc3)c(-c3ccccc3)cc2C1)=N\O[C@@H](C)c1cn([C@H](CO)Cc2ccccc2)nn1	-14%	21	-9%	3%[13.5 µM]
Cc1ccc(-n2nnnc2-c2nc3ccccc3s2)cc1	-29%	-134*	-9%	0%
COc1cc(C(C(=O)NC(C)(C)C)N(Cc2ccc3c(c2)OCO3)C(=O)c2cnccn2)cc(OC)c1OC (centres undefined)	-10%	-21	6%	-4%
CCCOCc1ccc(O)c2ncccc12	x	x	14µM*	x
O=c1[nH]c(CSc2nc(-c3ccc(F)cc3)cs2)nc2ccccc12	-3%	-116*	5%	13%
Cc1ccc(NC(=S)N(C)Cc2cn(C)c3ccccc23)cc1	-3%	u	7%	2%
N#Cc1cc([N+](=O)[O-])c(-n2nnc3ccccc32)c([N+](=O)[O-])c1	28µM*	-3	0%	0%
O=C(NCCN1CCCCC1)c1ccc(-n2c(=O)c(=O)[nH]c3ccccc32)cc1	-8%	x	x	0%
COc1ccc(CN(C)C(=S)Nc2ccc(Cl)cc2)cc1	x	x	-4%	-10%
COCCCNC(=O)/C(C#N)=C/c1cccc(NC(=O)c2ccccc2Cl)c1	-27%	11	-14%	14µM*
O=S(=O)(/N=C/c1c(O)ccc2ccccc12)c1cccs1	u	32	u	11µM*
CCc1ccc(C(C(=O)NCc2ccc(OC)cc2)N(CCOC)C(=O)Cc2cccs2)cc1 (centres undefined)	-7%	6	0%	1.3µM*
CS(=O)(=O)N(Cc1ccc(C(=O)NN=C2CCCCCC2)cc1)c1ccccc1	-10%	9	2%	16µM*
Cc1cc(C)c(-n2c(SCc3nc4ccccc4s3)n[nH]c2=O)c(C)c1	x	x	10%	x
Cc1cc(C)n2nc(SCN3C(=O)c4ccccc4C3=O)nc2n1	22µM*	23	4%	u
CCCCCCC1CC(CCc2nc(=S)[nH][nH]2)C(=O)O1 (centres undefined)	16µM*	u	10%	u
COc1ccc(-c2nc3cc(NC(=S)NC(=O)Cc4ccccc4)ccc3o2)cc1	-14%	-6	2%	11µM*
CC(C)(C)NC(=O)COC(=O)c1ccccc1Nc1ccc(SC(F)F)cc1	u	11	u	u
Cc1cc2ccccc2c[n+]1CC(O)C[n+]1cc2ccccc2cc1C	-13%	x	x	0%[13.5 µM]
N#C/C(=C\c1cccn1-c1ccccc1)C(=O)NC1CCCCC1	-19%	11	-2%	7.1µM*
Nc1nc(NCc2ccco2)nc(N2CCCCCC2)c1[N+](=O)[O-]	-10%	-11	-7%	1.6µM*
Cc1nc2cncnc2n(-c2ccccc2)c1=O	-19%	x	x	u
Cc1ccc(-c2csc(NC(=O)c3cccc(N4C(=O)CCC4=O)c3)n2)o1	u	36	-23%	3.5µM*
SMILES	HPGD block	PNC assembly inh	KDM4E inh	ALDH1A1 inh
N#CC1=C(N)SC(N)=C(C#N)C1c1ccc(C(F)(F)F)cc1	-28%	-127*	13µM*	25µM*
COc1ccccc1/C=N/NC(=O)c1ccc(NC(=O)c2cccc([N+](=O)[O-])c2)cc1	x	x	-3%	7.9µM*
CC(C)OC(=O)Nc1ccc2c(c1)N(C(=O)CCN1CCOCC1)c1ccccc1CC2	x	x	-3%	2%
Cc1ccc(CCNC(=O)C23CN(Cc4ccccc4)CC2C(c2ccc([N+](=O)[O-])cc2)=NO3)cc1 (centres undefined)	-14%	u	0%	14µM*
Nc1c(CO)nnn1-c1ccccc1	-8%	-10	12%	2%
O=c1c2c3c(sc2nc2n1CCCCC2)C(O)CCC3 (centres undefined)	x	x	6%	0%
COc1ccc(-c2ccc(SCC(=O)c3cccs3)nn2)cc1OC	x	x	7%	-23%
COc1cccc2cc(C(=O)NCCC3=CCCCC3)c(=O)oc12	x	x	u	10µM*

Screening results as filed in PubChem BioAssay.
